Reference: the supplement of paper PMC10849652
Targets with a hit are over-represented here; the source holds about 7,900 in all. About 0.6% of all pairs of compound and target were hits. Values without a mark were called inactive.

Assays:
Assay in all cases: log2 fold change, soluble protein after heating vs DMSO (PISA); higher = thermal stabilisation; K562 cells, 10 uM, 30 min; active = over 0.2 and 3.5 SD of the protein, either way, in both replicates (recomputed)
IRAK-1-4 Inhibitor I = compound: C1COCCN1CCN2C3=CC=CC=C3N=C2NC(=O)C4=CC(=CC=C4)[N+](=O)[O-] [IRAK-1-4 Inhibitor I]
Method in brief: (§1)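 For each measurement, 10 μM compound was applied for 30 min to K562 cells at 2×10^6 cells/mL. Aliquots were heated for 3 min across 48°C-58°C, pooled, and extracted in PBS with 0.5% NP-40 at 4°C; the supernatant after 21,000xg for 90 min was soluble protein. This was quantified by TMTpro 16plex LC-MS/MS with channel sums equalised, and thermal stability was reported relative to control samples from duplicates, on a log2 fold-change scale.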

ibrutinib = compound: C=CC(=O)N1CCC[C@@H](n2nc(-c3ccc(Oc4ccccc4)cc3)c3c(N)ncnc32)C1 [ibrutinib]
Method in brief: as §1

[1] = compound: CC(=O)c1cnc2ccc(-c3cc(Cl)c(O)c(Cl)c3)nc2c1N[C@H]1CC[C@H](CN(C)C)CC1
Method in brief: as §1

ralimetinib = compound: CC(C)(C)Cn1c(N)nc2ccc(-c3[nH]c(C(C)(C)C)nc3-c3ccc(F)cc3)nc21 [ralimetinib]
Method in brief: as §1

[2] = compound: CC(C)(O)CC(=O)NCCn1ccc2ncnc(Nc3ccc(Oc4cccc(C(F)(F)F)c4)c(Cl)c3)c21
Method in brief: as §1

[3] = compound: CC(C)C1=C2N=C(C=C(N2N=C1)NCC3=CC=CC=C3)NCCCCCCN
Method in brief: as §1

[4] = compound: CC(C)C[C@@H](C=O)NC(=O)[C@H](CC(C)C)NC(=O)[C@H](CC(C)C)NC(=O)OCc1ccccc1
Method in brief: as §1

pinometostat = compound: CC(C)N(C[C@H]1O[C@@H](n2cnc3c(N)ncnc32)[C@H](O)[C@@H]1O)[C@H]1C[C@@H](CCc2nc3cc(C(C)(C)C)ccc3[nH]2)C1 [pinometostat]
Method in brief: as §1

[5] = compound: CC1=C(C(CC(=O)N1)C2=CC=C(C=C2)C(F)(F)F)C(=O)NC3=C(C=C4C(=C3)C=NN4)F
Method in brief: as §1

[6] = compound: CC1=C(C2=C(C=C1)C(=O)C3=CC=CC=C3N2CCCN)C
Method in brief: as §1

[7] = compound: CC1=C(C=C(C=C1)NC(=O)C2=CC(=CC=C2)C(C)(C)C#N)NC3=CC4=C(C=C3)N=CN(C4=O)C
Method in brief: as §1

[8] = compound: CC1=C(C=C(C=C1)NC(=O)C2=CC(=CC=C2)N(C)C)NC(=O)C3=CC=C(C=C3)O
Method in brief: as §1

[9] = compound: CC1=CC=C(C=C1)SC2=C3C=C(SC3=CN=C2)C(=O)N
Method in brief: as §1

[10] = compound: CC1=NC(=CC=C1)C2=C(N=C(N2)C(C)(C)C)C3=CC4=NC=CN=C4C=C3
Method in brief: as §1

Nexturastat A = compound: CCCCN(Cc1ccc(C(=O)NO)cc1)C(=O)Nc1ccccc1 [Nexturastat A]
Method in brief: as §1

vemurafenib = compound: CCCS(=O)(=O)Nc1ccc(F)c(C(=O)c2c[nH]c3ncc(-c4ccc(Cl)cc4)cc23)c1F [vemurafenib]
Method in brief: as §1

[11] = compound: CCCS(=O)(=O)Nc1ccc(F)c(C(=O)c2c[nH]c3ncc(Cl)cc23)c1F
Method in brief: as §1

[12] = compound: CCCc1cc(C)[nH]c(=O)c1CNC(=O)c1cc(-c2ccnc(N3CCN(C)CC3)c2)cc2c1cnn2C(C)C
Method in brief: as §1

givinostat = compound: CCN(CC)Cc1ccc2cc(COC(=O)Nc3ccc(C(=O)NO)cc3)ccc2c1 [givinostat]
Method in brief: as §1

barasertib = compound: CCN(CCCOc1ccc2c(Nc3cc(CC(=O)Nc4cccc(F)c4)[nH]n3)ncnc2c1)CCOP(=O)(O)O [barasertib]
Method in brief: as §1

Target: PSPC1 (UniProt Q8WXF1)
Chain of UniProt Q8WXF1 (Q8WXF1 whole entry, looked up): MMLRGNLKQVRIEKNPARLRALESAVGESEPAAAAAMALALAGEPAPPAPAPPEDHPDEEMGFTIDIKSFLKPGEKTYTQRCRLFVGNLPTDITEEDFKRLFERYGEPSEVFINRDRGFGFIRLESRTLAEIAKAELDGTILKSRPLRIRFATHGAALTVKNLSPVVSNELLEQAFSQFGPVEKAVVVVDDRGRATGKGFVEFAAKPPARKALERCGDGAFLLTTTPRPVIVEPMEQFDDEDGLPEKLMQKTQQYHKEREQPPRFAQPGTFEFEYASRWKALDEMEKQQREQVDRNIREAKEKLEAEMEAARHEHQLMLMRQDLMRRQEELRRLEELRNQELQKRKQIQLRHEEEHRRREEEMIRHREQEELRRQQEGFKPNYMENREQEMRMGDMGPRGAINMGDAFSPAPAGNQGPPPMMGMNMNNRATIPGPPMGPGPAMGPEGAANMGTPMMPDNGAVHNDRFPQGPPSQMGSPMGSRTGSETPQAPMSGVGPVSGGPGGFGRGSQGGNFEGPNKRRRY
- log2 fold change (IRAK-1-4 Inhibitor I): -0.097
- log2 fold change (ibrutinib): 0.002
- log2 fold change [1]: -0.201
- log2 fold change (ralimetinib): -0.012
- log2 fold change [2]: -0.024
- log2 fold change [3]: -0.18
- log2 fold change [4]: 0.048
- log2 fold change (pinometostat): -0.02
- log2 fold change [5]: -0.042
- log2 fold change [6]: 0.15
- log2 fold change [7]: 0.022
- log2 fold change [8]: 0.011
- log2 fold change [9]: 0.01
- log2 fold change [10]: 0.007
- log2 fold change (Nexturastat A): 0.053
- log2 fold change (vemurafenib): -0.003
- log2 fold change [11]: 0.135
- log2 fold change [12]: 0.167
- log2 fold change (givinostat): 0.036
- log2 fold change (barasertib): 0.01

Target: PLSCR1 (UniProt O15162)
Chain of UniProt O15162 (O15162 whole entry, looked up): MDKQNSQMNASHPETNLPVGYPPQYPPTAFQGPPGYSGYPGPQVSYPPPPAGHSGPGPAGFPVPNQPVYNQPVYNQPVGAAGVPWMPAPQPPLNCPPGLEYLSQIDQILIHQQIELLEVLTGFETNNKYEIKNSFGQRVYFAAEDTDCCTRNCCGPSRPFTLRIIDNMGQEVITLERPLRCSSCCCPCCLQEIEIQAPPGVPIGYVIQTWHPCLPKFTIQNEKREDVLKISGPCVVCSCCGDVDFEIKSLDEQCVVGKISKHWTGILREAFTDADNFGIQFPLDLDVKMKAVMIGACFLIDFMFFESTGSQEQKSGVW
- log2 fold change (IRAK-1-4 Inhibitor I): -0.003
- log2 fold change (ibrutinib): 0.002
- log2 fold change [1]: -0.025
- log2 fold change (ralimetinib): -0.046
- log2 fold change [2]: 0.047
- log2 fold change [3]: 0.031
- log2 fold change [4]: -0.036
- log2 fold change (pinometostat): -0.015
- log2 fold change [5]: -0.011
- log2 fold change [6]: 0.031
- log2 fold change [7]: 0.13
- log2 fold change [8]: 0.06
- log2 fold change [9]: 0.025
- log2 fold change [10]: -0.002
- log2 fold change (Nexturastat A): 0.008
- log2 fold change (vemurafenib): -0.05
- log2 fold change [11]: 0.088
- log2 fold change [12]: -0.101
- log2 fold change (givinostat): -0.033
- log2 fold change (barasertib): -0.104

Target: PCGF2 (UniProt P35227)
Chain of UniProt P35227 (P35227 whole entry, looked up): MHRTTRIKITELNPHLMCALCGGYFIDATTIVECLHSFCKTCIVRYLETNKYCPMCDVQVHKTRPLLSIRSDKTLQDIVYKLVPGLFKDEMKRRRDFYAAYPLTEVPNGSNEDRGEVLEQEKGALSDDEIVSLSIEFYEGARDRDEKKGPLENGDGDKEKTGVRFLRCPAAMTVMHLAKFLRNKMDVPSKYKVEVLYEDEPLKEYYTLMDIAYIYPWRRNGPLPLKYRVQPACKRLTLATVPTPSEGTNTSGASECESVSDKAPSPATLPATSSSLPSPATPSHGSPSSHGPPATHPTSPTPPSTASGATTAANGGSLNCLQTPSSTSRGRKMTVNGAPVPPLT
- log2 fold change (IRAK-1-4 Inhibitor I): -0.077
- log2 fold change (ibrutinib): -0.101
- log2 fold change [1]: -0.164
- log2 fold change (ralimetinib): -0.036
- log2 fold change [2]: 0
- log2 fold change [3]: -0.095
- log2 fold change [4]: 0.065
- log2 fold change (pinometostat): -0.075
- log2 fold change [5]: -0.119
- log2 fold change [6]: 0.107
- log2 fold change [7]: -0.043
- log2 fold change [8]: -0.058
- log2 fold change [9]: -0.056
- log2 fold change [10]: 0.033
- log2 fold change (Nexturastat A): -0.01
- log2 fold change (vemurafenib): 0
- log2 fold change [11]: -0.033
- log2 fold change [12]: 0.056
- log2 fold change (givinostat): 0.046
- log2 fold change (barasertib): 0.113

Target: PTRHD1 (UniProt Q6GMV3)
Chain of UniProt Q6GMV3 (Q6GMV3 whole entry, looked up): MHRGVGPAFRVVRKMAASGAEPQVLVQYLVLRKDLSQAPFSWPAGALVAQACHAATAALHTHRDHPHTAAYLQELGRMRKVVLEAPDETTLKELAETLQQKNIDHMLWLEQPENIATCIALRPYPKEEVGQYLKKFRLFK
- log2 fold change (IRAK-1-4 Inhibitor I): 0.155
- log2 fold change (ibrutinib): 0.004
- log2 fold change [1]: -0.048
- log2 fold change (ralimetinib): -0.049
- log2 fold change [2]: -0.022
- log2 fold change [3]: 0.139
- log2 fold change [4]: -0.01
- log2 fold change (pinometostat): 0.003
- log2 fold change [5]: 0.054
- log2 fold change [6]: 0.184
- log2 fold change [7]: -0.051
- log2 fold change [8]: -0.098
- log2 fold change [9]: 0.017
- log2 fold change [10]: 0.022
- log2 fold change (Nexturastat A): 0.074
- log2 fold change (vemurafenib): 0.059
- log2 fold change [11]: -0.024
- log2 fold change [12]: -0.024
- log2 fold change (givinostat): -0.008
- log2 fold change (barasertib): 0.034

Target: PPIL4 (UniProt Q8WUA2)
Chain of UniProt Q8WUA2 (Q8WUA2 whole entry, looked up): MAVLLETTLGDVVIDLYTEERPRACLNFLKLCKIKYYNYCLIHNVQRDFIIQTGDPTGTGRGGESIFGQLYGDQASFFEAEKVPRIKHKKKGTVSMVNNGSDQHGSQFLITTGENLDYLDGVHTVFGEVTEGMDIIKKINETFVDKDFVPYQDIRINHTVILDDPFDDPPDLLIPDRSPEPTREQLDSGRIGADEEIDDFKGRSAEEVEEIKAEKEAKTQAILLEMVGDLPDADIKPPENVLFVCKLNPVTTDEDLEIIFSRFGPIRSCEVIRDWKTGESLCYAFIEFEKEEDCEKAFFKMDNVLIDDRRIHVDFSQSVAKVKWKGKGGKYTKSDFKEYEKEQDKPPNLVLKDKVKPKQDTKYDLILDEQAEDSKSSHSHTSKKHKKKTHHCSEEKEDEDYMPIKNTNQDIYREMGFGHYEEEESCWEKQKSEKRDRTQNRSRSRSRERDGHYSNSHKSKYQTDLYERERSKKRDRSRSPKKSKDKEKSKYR
- log2 fold change (IRAK-1-4 Inhibitor I): -0.102
- log2 fold change (ibrutinib): 0.013
- log2 fold change [1]: -0.27 (active)
- log2 fold change (ralimetinib): 0.101
- log2 fold change [2]: 0.04
- log2 fold change [3]: -0.114
- log2 fold change [4]: -0.065
- log2 fold change (pinometostat): 0.055
- log2 fold change [5]: 0.002
- log2 fold change [6]: 0.066
- log2 fold change [7]: 0.006
- log2 fold change [8]: -0.02
- log2 fold change [9]: -0.06
- log2 fold change [10]: -0.007
- log2 fold change (Nexturastat A): 0.145
- log2 fold change (vemurafenib): 0.001
- log2 fold change [11]: 0
- log2 fold change [12]: 0.04
- log2 fold change (givinostat): 0.045
- log2 fold change (barasertib): 0

Target: PIP4K2A (UniProt P48426)
Chain of UniProt P48426 (P48426 whole entry, looked up): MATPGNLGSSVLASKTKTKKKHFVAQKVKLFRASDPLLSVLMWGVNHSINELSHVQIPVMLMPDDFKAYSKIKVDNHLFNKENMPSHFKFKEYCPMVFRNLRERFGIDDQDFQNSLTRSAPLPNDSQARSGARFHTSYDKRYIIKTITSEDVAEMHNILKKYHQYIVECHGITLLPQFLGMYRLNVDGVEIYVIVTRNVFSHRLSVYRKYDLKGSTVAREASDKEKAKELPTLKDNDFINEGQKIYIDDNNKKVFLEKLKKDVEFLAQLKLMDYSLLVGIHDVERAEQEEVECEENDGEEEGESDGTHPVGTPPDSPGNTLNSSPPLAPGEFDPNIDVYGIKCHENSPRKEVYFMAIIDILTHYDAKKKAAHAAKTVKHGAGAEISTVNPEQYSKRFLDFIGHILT
- log2 fold change (IRAK-1-4 Inhibitor I): 0.115
- log2 fold change (ibrutinib): -0.03
- log2 fold change [1]: 0.749 (active)
- log2 fold change (ralimetinib): -0.068
- log2 fold change [2]: -0.108
- log2 fold change [3]: 0.074
- log2 fold change [4]: 0.018
- log2 fold change (pinometostat): -0.067
- log2 fold change [5]: -0.118
- log2 fold change [6]: -0.02
- log2 fold change [7]: -0.027
- log2 fold change [8]: -0.061
- log2 fold change [9]: 0.017
- log2 fold change [10]: -0.005
- log2 fold change (Nexturastat A): -0.051
- log2 fold change (vemurafenib): -0.044
- log2 fold change [11]: 0.004
- log2 fold change [12]: -0.01
- log2 fold change (givinostat): -0.052
- log2 fold change (barasertib): 0.022

Target: PLEKHM2 (UniProt Q8IWE5)
Chain of UniProt Q8IWE5 (Q8IWE5 whole entry, looked up): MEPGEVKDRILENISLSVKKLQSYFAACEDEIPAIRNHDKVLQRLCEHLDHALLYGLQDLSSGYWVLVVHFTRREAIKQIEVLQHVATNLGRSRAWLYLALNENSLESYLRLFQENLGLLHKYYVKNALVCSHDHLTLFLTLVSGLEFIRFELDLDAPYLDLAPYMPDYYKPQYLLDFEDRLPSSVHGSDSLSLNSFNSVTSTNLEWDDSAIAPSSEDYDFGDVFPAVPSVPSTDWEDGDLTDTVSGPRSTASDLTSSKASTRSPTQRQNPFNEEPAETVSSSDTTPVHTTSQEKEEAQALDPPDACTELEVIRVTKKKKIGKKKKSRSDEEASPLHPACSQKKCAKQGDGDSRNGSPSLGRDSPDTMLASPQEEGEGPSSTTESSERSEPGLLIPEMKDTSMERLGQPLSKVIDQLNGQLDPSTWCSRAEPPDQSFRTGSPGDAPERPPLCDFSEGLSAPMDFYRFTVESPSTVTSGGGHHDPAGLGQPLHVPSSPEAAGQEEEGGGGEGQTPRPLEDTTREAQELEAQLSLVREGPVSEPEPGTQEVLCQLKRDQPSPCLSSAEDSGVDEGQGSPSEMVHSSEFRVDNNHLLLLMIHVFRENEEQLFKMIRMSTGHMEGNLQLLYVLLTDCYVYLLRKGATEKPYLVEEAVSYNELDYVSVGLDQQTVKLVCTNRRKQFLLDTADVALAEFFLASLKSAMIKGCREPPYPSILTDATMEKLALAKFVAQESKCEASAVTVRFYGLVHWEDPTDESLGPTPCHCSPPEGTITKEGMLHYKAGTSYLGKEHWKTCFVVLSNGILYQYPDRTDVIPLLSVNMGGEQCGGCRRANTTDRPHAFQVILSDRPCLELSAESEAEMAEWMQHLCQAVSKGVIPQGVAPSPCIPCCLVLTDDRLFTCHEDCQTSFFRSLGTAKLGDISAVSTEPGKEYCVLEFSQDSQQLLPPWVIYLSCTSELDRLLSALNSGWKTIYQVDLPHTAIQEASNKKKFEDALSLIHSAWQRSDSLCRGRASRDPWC
- log2 fold change (IRAK-1-4 Inhibitor I): -0.018
- log2 fold change (ibrutinib): -0.073
- log2 fold change [1]: -0.085
- log2 fold change (ralimetinib): 0.162
- log2 fold change [2]: 0.016
- log2 fold change [3]: -0.034
- log2 fold change [4]: -0.102
- log2 fold change (pinometostat): -0.042
- log2 fold change [5]: -0.069
- log2 fold change [6]: 0.016
- log2 fold change [7]: 0.064
- log2 fold change [8]: 0.035
- log2 fold change [9]: 0.052
- log2 fold change [10]: -0.011
- log2 fold change (Nexturastat A): -0.028
- log2 fold change (vemurafenib): 0.075
- log2 fold change [11]: 0.124
- log2 fold change [12]: 0.038
- log2 fold change (givinostat): 0.177
- log2 fold change (barasertib): 0.076

Target: POMP (UniProt Q9Y244)
Chain of UniProt Q9Y244 (Q9Y244 whole entry, looked up): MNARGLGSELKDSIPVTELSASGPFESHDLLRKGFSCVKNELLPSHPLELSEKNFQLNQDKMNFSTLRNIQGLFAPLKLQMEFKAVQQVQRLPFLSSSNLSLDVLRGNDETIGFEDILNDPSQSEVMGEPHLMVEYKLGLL
- log2 fold change (IRAK-1-4 Inhibitor I): 0.029
- log2 fold change (ibrutinib): -0.002
- log2 fold change [1]: -0.002
- log2 fold change (ralimetinib): -0.022
- log2 fold change [2]: -0.033
- log2 fold change [3]: 0.009
- log2 fold change [4]: -0.002
- log2 fold change (pinometostat): -0.023
- log2 fold change [5]: 0.076
- log2 fold change [6]: -0.053
- log2 fold change [7]: 0.024
- log2 fold change [8]: 0.075
- log2 fold change [9]: -0.069
- log2 fold change [10]: 0.076
- log2 fold change (Nexturastat A): 0.145
- log2 fold change (vemurafenib): -0.023
- log2 fold change [11]: -0.023
- log2 fold change [12]: 0.016
- log2 fold change (givinostat): -0.045
- log2 fold change (barasertib): 0.054
